Results filed as inconclusive are left out. Activity calls are given as the source filed them. The call rests on the fitted dose curve.
On the % scale 0 is the no-effect control and ±100 the full control effect.

The test in a line: p53 small molecule agonists, cell-based qHTS assay with human liver microsomes (AID 1963577).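 Further: p53 response element beta-lactamase reporter cells with liver microsomes plus NADPH.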 The following applies: HCT-116 p53RE-bla with human liver microsomes, ratio, 16 h; series mostly up to 66 µM; activation: at the top concentration. An excerpt:
National Center for Advancing Translational Sciences [NCATS]
Division of Preclinical Innovation [DPI]
U.S. Environmental Protection Agency [EPA]
National Institutes of Environmental Health Sciences [NIEHS]
National Toxicology Program [NTP]
U.S. Food and Drug Administration [FDA]
p53, a tumor suppressor protein, is activated following cellular insult, including DNA damage and other cellular stresses. The activation of p53 regulates cell fate by inducing DNA repair, cell cycle arrest, apoptosis, or cellular senescence. The activation of p53, therefore, is a good indicator of DNA damage and other cellular stresses. […] The activation of the reporter gene under culture conditions can be detected by fluorescence intensity.
Tox21 Assay Protocol Summary:
The p53RE-bla cells were dispensed at 4,000cells/3ul/well in 1536-well black-clear bottom plates. After the assay plates were incubated at 37 C, 5% CO2 incubator for 5 hours, 23 nL of compounds dissolved in DMSO, positive controls or DMSO only was transferred to the assay plate. Following compound addition, 3 uL of human liver microsomes (XenoTech, Kansas City, KS) at final concentration of 0.5 mg/mL and 1uL of Beta-Nicotinamide adenine dinucleotide 2-phosphate (NADPH) at final concentration of 0.5 mg/mL were transferred to the assay plate. The plates were incubated at 37 C for 16 hours. 1 uL of LiveBLAzer detection mixture was added to each well and the plates were incubated at room temperature in the dark for 2 h.
With `CCOc1cc(Oc2ccc(C(F)(F)F)cc2Cl)ccc1[N+](=O)[O-]`, the Potency entry was “inactive”.

Take `ClP(Cl)(Cl)(Cl)Cl`: the “activation” value was -1.37% (inactive).

Take `Clc1ccc(C2(Cn3cncn3)CC(Br)CO2)c(Cl)c1` (stereo not given): the “activation” value was 1.57% (inactive).

On to `CCCC[N+](CCCC)(CCCC)CCCC`, for which the “activation” value is -0.514% (inactive).

For the molecule `c1cc[c]([Hg][c]2ccccc2)cc1`, the “activation” value is -8.56% (inactive).

On to `C[N+]1(CCF)[C@@H]2CC[C@H]1CC(OC(=O)C(O)(c1ccccc1)c1ccccc1)C2` (stereo not given in full), for which the “activation” value is -0.453% [at 30.3 µM] (inactive).

Consider `CC(=O)c1ccc(-c2ccccc2)cc1`, for which the “activation” value is -14.7% (inactive).

Turning to `CCOC(=O)COc1ccc(Cl)cc1Cl`, the “activation” value was 1.65% (inactive).

With `CCCCCOC(=O)c1ccccc1C(=O)OCCCCC`, the Potency result is “inactive”.

For the molecule `C[C@@H](Oc1ccc(Cl)cc1Cl)C(=O)O`, the “activation” value was -0.193% (inactive).

For `OC(c1ccc(F)cc1)(c1cncnc1)c1ccccc1Cl` (stereo not given), the “activation” value is -5.68% (inactive).

For the molecule `CN=CNc1ccc(C)cc1C`, the “activation” value is 2.04% (inactive).

For the molecule `CCCCCCCCCCCCCC[P+](CCCCCC)(CCCCCC)CCCCCC` (tested in a mixture with another compound), the “activation” value is -8.47% (inactive).

For `II`, the “activation” value was 2.02% (inactive).

As for `CCOC(=O)COc1cc(-c2nn(C)c(OC(F)F)c2Cl)c(F)cc1Cl`, the “activation” value is -4.37% (inactive).

Turning to `N#CN=C1SCCN1Cc1ccc(Cl)nc1`, the “activation” value is -3.17% (inactive).

`O=C(Nc1ccccc1-c1ccc(Cl)cc1)c1cccnc1Cl`: the “activation” value is -14.2% (inactive).

With `CCSC(=O)Cl`, the “activation” value was 2.3% (inactive).

For the molecule `COc1cc(C=O)cc2c1[C@H](COC(N)=O)[C@]1(OC(C)=O)ON2C[C@H]2[C@@H]1N2C(C)=O`, the “activation” value is -8.88% (inactive).

With `O=[N+]([O-])c1ccc(O)c([N+](=O)[O-])c1`, the Potency result is “inactive”.

Consider `CC(Cc1ccccc1)NCCCCl` (stereo not given), for which the “activation” value was 1.1% [at 30.3 µM] (inactive).

Turning to `Brc1ccc(Oc2ccc(Br)cc2Br)c(Br)c1`, the “activation” value was -2.23% (inactive).

Take `Clc1c(Cl)c(Cl)c(Cl)c(Cl)c1Cl`: the activation was -0.641% [at 5.99 µM] (inactive).

Regarding `CC(C)(COCC1CO1)COCC1CO1` (stereo not given), the “activation” value was -7.72% (inactive).

As to `CC[C@H]1C[C@H]2[C@@H]3CCC4=CC(=O)CC[C@@H]4[C@H]3CC[C@]2(C)[C@H]1O`, the “activation” value is -14.9% [at 30.3 µM] (inactive).

As to `O=C(NC(=O)c1cc(F)c(F)cc1Cl)Nc1cc(F)ccc1N1CCC(C(=O)O)CC1`, the “activation” value was -16% [at 30.3 µM] (inactive).

As for `O=C(Nc1ccccc1)N(Cc1ccc(Cl)cc1)C1CCCC1`, the “activation” value is 8.1% (inactive).

In the case of `CC[C@H](C)[C@H]1O[C@]2(C=C[C@@H]1C)C[C@@H]1C[C@@H](C/C=C(\C)[C@@H](O[C@H]3C[C@H](OC)[C@@H](O[C@H]4C[C@H](OC)[C@@H](NC)[C@H](C)O4)[C@H](C)O3)[C@@H](C)/C=C/C=C3\CO[C@@H]4[C@H](O)C(C)=C[C@@H](C(=O)O1)[C@]34O)O2`, the “activation” value was -0.233% (inactive).

For `C[C@@H]1C[C@@H]([C@H](O)CC2CC(=O)NC(=O)C2)C(=O)[C@@H](C)C1`, the Potency entry was “inactive”.

With `CN1CCN(C(=O)O[C@H]2c3nccnc3C(=O)N2c2ccc(Cl)cn2)CC1`, the “activation” value is 0.427% [at 30.3 µM] (inactive).

Consider `Oc1ccc(Cc2ccc(O)cc2)cc1`, for which the “activation” value is -7.46% (inactive).

`C=CCC1=C(C)[C@@H](OC(=O)[C@@H]2[C@@H](C=C(C)C)C2(C)C)CC1=O`: the “activation” value was -7.02% (inactive).

For the molecule `O=C(O)CBr`, the “activation” value is -2.72% (inactive).

Take `CCN1CCC2(CC1)COc1cc3c(cc12)N(C(=O)c1ccc(-c2ccc(-c4nnc(C)o4)cc2C)cc1)CC3`: the “activation” value is -15.2% (inactive).

With `FC(F)(F)c1cccc(C2=CCN(CCc3ccc4ccccc4c3)CC2)c1`, the “activation” value was 2.48% [at 30.3 µM] (inactive).

Take `BrCCCCCCBr`: the “activation” value is -15.4% (inactive).

Take `CC(CCc1ccccc1)NC(C)C(O)c1ccc(O)cc1` (stereo not given): the “activation” value was 1.01% [at 30.3 µM] (inactive).

Turning to `[F][Sn]([c]1ccccc1)([c]1ccccc1)[c]1ccccc1`, the “activation” value was -12.3% (inactive).

For `CCC1COC(Cn2cncn2)(c2ccc(Cl)cc2Cl)O1` (stereo not given), the “activation” value was -7.14% (inactive).

As to `O=C(N[C@@H]1N=C(c2ccccc2F)c2cccc3c2N(CC3)C1=O)c1cc2ccccc2[nH]1`, the “activation” value was -13.8% [at 30.3 µM] (inactive).

(Values after PubChem BioAssay (Tox21).)
